PubChem BioAssay (EPA / NIEHS)
Values joined by “and” are separate entries in the source; they are usually repeats but may differ in a detail not shown here. Equal entries are not always repeated. Inconclusive results are not listed. Active and inactive are the calls of the source. The calls were made as follows, unless noted: active = hit-call score of the fitted dose curve at least 0.9, where 1 is the maximum; inactive = score below 0.9.

What was measured:
[1] = biological target: human RAR-related Orphan Receptor gamma (RORg), RORC (gene 6097) (UniProt P51449); experiment: ATG_RORg_TRANS: Attagene TRANS-FACTORIAL HepG2 Assay for human RAR-related Orphan Receptor gamma (RORg) (AID 2283011; active = hit-call score of the fitted dose curve at least 0.9, where 1 is the maximum)
Procedure, shortened: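 Reporter transcripts from a transfected RORg-GAL4 chimera in HepG2 cells were quantified 24 h after dosing by RT-PCR, 6-FAM labelling, HpaI digestion and capillary electrophoresis; increases over DMSO baseline were fitted.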

[2] = read-out: E-selectin (Homo sapiens) (UniProt P16581); experiment: BSK_3C_Eselectin: BioMAP Diversity Plus: 3C Assay for Eselectin Biomarker Activity (AID 2283015); details: primary human endothelial cells (HUVEC); actives raise or lower the signal
Procedure, shortened: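 E-selectin ELISA readout, fitted bidirectionally relative to DMSO, taken 24 h post-dosing in HUVEC cultures of the 3C system. Overt cytotoxicity tracked with sulforhodamine B staining of parallel wells.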

[3] = read-out: Interleukin-1 alpha (IL1a), IL1A (gene 3552); experiment: BSK_BE3C_IL1a: BioMAP Diversity Plus: BE3C Assay for Interleukin-1 alpha (IL1a) Biomarker Activity (AID 2283016); details: primary human bronchial epithelial cells; actives raise or lower the signal
Procedure, shortened: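 Human primary bronchial epithelial cells, 24 h chemical exposure; IL-1a quantified by ELISA, fitted bidirectionally against DMSO. Cytotoxicity assessed in parallel by SRB total-protein staining at the time of measurement.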

[4] = read-out: Monocyte Chemoattractant Protein-1 (MCP1), CCL2 (gene 6347); experiment: BSK_3C_MCP1: BioMAP Diversity Plus: 3C Assay for Monocyte Chemoattractant Protein-1 (MCP1) Biomarker Activity (AID 2283017); details: primary human endothelial cells (HUVEC); actives raise or lower the signal
Procedure, shortened: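 MCP-1 was measured by ELISA 24 h after dosing in primary HUVEC 3C cultures and fitted in both directions relative to DMSO; cytotoxicity was checked by SRB total-protein staining in parallel wells.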

[5] = read-out: Monocyte Chemoattractant Protein-1 (MCP1), CCL2 (gene 6347); experiment: BSK_4H_MCP1: BioMAP Diversity Plus: 4H Assay for Monocyte Chemoattractant Protein-1 (MCP1) Biomarker Activity (AID 2283018); details: primary human endothelial cells (HUVEC); actives raise or lower the signal
Procedure, shortened: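 Human umbilical vein endothelial cells (4H system) exposed to chemicals for 24 h in 96-well format. MCP-1 measured by ELISA; bidirectional fitting against DMSO, with SRB total-protein staining in parallel cultures for cytotoxicity.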

[6] = read-out: Human Leukocyte Antigen - DR isotype (HLADR), HLA-DRA (gene 3122); experiment: BSK_3C_HLADR: BioMAP Diversity Plus: 3C Assay for Human Leukocyte Antigen - DR isotype (HLADR) Biomarker Activity (AID 2283019); details: primary human endothelial cells (HUVEC); actives raise or lower the signal
Procedure, shortened: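 Bidirectional fitting against DMSO was applied to the HLA-DR ELISA signal from human umbilical vein endothelial cells, 24 h post-dose. Cytotoxicity came from parallel SRB total-protein staining; 3C proliferation was counted by SRB at 48 h.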

[7] = read-out: Interleukin-8 (IL8), CXCL8 (gene 3576); experiment: BSK_3C_IL8: BioMAP Diversity Plus: 3C Assay for Interleukin-8 (IL8) Biomarker Activity (AID 2283020); details: primary human endothelial cells (HUVEC); actives raise or lower the signal
Procedure, shortened: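 Primary human umbilical vein endothelial cells were dosed for 24 h. IL-8 was quantified by ELISA and fitted bidirectionally against DMSO. Cytotoxicity was assessed in parallel cultures by SRB staining at 560 nm.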

[8] = read-out: Monokine induced gamma interferon (MIG), CXCL9 (gene 4283); experiment: BSK_3C_MIG: BioMAP Diversity Plus: 3C Assay for Monokine induced gamma interferon (MIG) Biomarker Activity (AID 2283021); details: primary human endothelial cells (HUVEC); actives raise or lower the signal
Procedure, shortened: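 HUVEC primary endothelial cultures dosed with chemical; MIG quantified by ELISA at 24 h. Data fitted bidirectionally against DMSO control, with parallel SRB total-protein staining for cytotoxicity.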

[9] = BSK_3C_SRB: Viability Assessment in the BioMAP Diversity Plus: 3C Assay (AID 2283023); details: primary human endothelial cells (HUVEC);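 also: fitted both ways against DMSO so a hit may be signal rise or drop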
Procedure, shortened: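 Cytotoxicity readout in parallel HUVEC 3C cultures: after 24 h compound exposure, cells fixed with 10% TCA, stained with 0.1% SRB and read at 560 nm. Gain or loss relative to DMSO fitted.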

[10] = read-out: Matrix Metallopeptidase 1 (MMP1), MMP1 (gene 4312); experiment: BSK_BE3C_MMP1: BioMAP Diversity Plus: BE3C Assay for Matrix Metallopeptidase 1 (MMP1) Biomarker Activity (AID 2283024); details: primary human bronchial epithelial cells; actives raise or lower the signal
Procedure, shortened: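 Human primary bronchial epithelial cells (BE3C system) dosed for 24 h; MMP-1 quantified by ELISA. Bidirectional fit against DMSO; cytotoxicity tracked in parallel cultures by SRB total-protein staining.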

[11] = BSK_3C_Vis: BioMAP Diversity Plus: 3C Assay for Morphology Visualization (AID 2283025); details: primary human endothelial cells (HUVEC);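 also: fitted both ways so gain or loss versus DMSO counts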
Procedure, shortened: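 Human umbilical vein endothelial cell morphology was inspected by light microscopy 24 h after chemical dosing; scored bidirectionally relative to DMSO.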

[12] = BSK_4H_SRB: Viability Assessment in the BioMAP Diversity Plus: 4H Assay (AID 2283027); details: primary human endothelial cells (HUVEC);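 also: cells exposed to compound for 24 h before staining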
Procedure, shortened: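 Human umbilical vein endothelial cells, 24 h after chemical dosing; total protein measured by 0.1% sulforhodamine B staining after 10% TCA fixation, read at 560 nm. Bidirectional fitting against DMSO.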

[13] = read-out: Thrombomodulin, THBD (gene 7056); experiment: BSK_3C_Thrombomodulin: BioMAP Diversity Plus: 3C Assay for Thrombomodulin Biomarker Activity (AID 2283029); details: primary human endothelial cells (HUVEC); actives raise or lower the signal
Procedure, shortened: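 Human umbilical vein endothelial cells were exposed to chemicals for 24 h; cell-surface thrombomodulin quantified by ELISA, with bidirectional fitting against DMSO baseline.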

[14] = biological target: Retinoic acid receptor RXR-alpha (Homo sapiens) (UniProt P19793); experiment: ATG_RXRa_TRANS: Attagene TRANS-FACTORIAL HepG2 Assay for human Retinoid X Receptor alpha (RXRa) (AID 2283012; active = hit-call score of the fitted dose curve at least 0.9, where 1 is the maximum)
Procedure, shortened: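 HepG2 cells transiently transfected with GAL4-UAS reporter units and chimeric RXRa-Gal4 protein, treated 24 h. Reporter mRNA measured by RT-PCR, fluorescent labelling, HpaI digestion and capillary electrophoresis. Induction fitted against DMSO.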

[15] = biological target: human Retinoid X Receptor beta (RXRb), RXRB (gene 6257) (UniProt P28702); experiment: ATG_RXRb_TRANS: Attagene TRANS-FACTORIAL HepG2 Assay for human Retinoid X Receptor beta (RXRb) (AID 2283013; active = hit-call score of the fitted dose curve at least 0.9, where 1 is the maximum)
Procedure, shortened: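 HepG2 cells were transiently transfected with multiplexed GAL4-UAS reporters and a chimeric RXRb-Gal4 construct, then exposed for 24 h. Reporter mRNA was quantified by RT-PCR, FAM labeling, HpaI digestion and capillary electrophoresis; gain of signal was scored against DMSO.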

[16] = biological target: human Thyroid Receptor alpha (THRa1), THRA (gene 7067) (UniProt P10827); experiment: ATG_THRa1_TRANS: Attagene TRANS-FACTORIAL HepG2 Assay for human Thyroid Receptor alpha (THRa1) (AID 2283014; active = hit-call score of the fitted dose curve at least 0.9, where 1 is the maximum)
Procedure, shortened: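 Transcripts from GAL4-UAS-driven reporters, measured after 24 h compound exposure by RT-PCR plus capillary electrophoresis of 6-FAM-labeled fragments, were fitted for gain of signal relative to DMSO. Cells: transiently transfected HepG2 expressing NR-Gal4 chimeras.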

[17] = biological target: human Vitamin D Receptor (VDR), VDR (gene 7421) (UniProt P11473); experiment: ATG_VDR_TRANS: Attagene TRANS-FACTORIAL HepG2 Assay for human Vitamin D Receptor (VDR) (AID 2283022; active = hit-call score of the fitted dose curve at least 0.9, where 1 is the maximum)
Procedure, shortened: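 Transactivation by an exogenous VDR-Gal4 chimera in transiently transfected HepG2 cells was measured as reporter transcript level 24 hours after chemical treatment. RT-PCR products were analysed by capillary electrophoresis and fitted in the positive direction relative to DMSO.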

[18] = read-out: Pselectin, SELP (gene 6403); experiment: BSK_4H_Pselectin: BioMAP Diversity Plus: 4H Assay for Pselectin Biomarker Activity (AID 2283026); details: primary human endothelial cells (HUVEC); actives raise or lower the signal
Procedure, shortened: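 Primary human umbilical vein endothelial cells were treated 24 h, and cell-surface P-selectin was then quantified by ELISA. Bidirectional fit versus DMSO; cytotoxicity checked in parallel cultures by SRB total-protein staining.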

[19] = BSK_BE3C_SRB: Viability Assessment in the BioMAP Diversity Plus: BE3C Assay (AID 2283028); details: primary human bronchial epithelial cells
Procedure, shortened: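 Cytotoxicity read-out: SRB (0.1%) staining of TCA-fixed (10%) human lung bronchial epithelial cells, absorbance 560 nm, 24 h post-dosing. Curves fitted both directions relative to DMSO.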

Measured: AC50

Retinoic acid receptor RXR-alpha (Homo sapiens), sequence (P19793 whole entry, looked up, the tested form may be a part): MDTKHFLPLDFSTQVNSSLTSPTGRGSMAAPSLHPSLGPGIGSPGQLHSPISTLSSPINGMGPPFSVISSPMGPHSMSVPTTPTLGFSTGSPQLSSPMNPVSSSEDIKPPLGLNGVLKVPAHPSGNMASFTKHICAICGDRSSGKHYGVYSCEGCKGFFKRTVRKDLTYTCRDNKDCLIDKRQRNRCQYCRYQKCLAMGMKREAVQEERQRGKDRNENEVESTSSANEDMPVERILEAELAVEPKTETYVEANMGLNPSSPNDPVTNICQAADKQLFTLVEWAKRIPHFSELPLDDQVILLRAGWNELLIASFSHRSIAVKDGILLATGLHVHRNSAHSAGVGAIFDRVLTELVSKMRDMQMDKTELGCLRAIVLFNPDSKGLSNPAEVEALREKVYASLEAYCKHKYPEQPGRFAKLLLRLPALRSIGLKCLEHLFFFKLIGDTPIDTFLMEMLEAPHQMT
E-selectin (Homo sapiens), sequence (P16581 whole entry, looked up): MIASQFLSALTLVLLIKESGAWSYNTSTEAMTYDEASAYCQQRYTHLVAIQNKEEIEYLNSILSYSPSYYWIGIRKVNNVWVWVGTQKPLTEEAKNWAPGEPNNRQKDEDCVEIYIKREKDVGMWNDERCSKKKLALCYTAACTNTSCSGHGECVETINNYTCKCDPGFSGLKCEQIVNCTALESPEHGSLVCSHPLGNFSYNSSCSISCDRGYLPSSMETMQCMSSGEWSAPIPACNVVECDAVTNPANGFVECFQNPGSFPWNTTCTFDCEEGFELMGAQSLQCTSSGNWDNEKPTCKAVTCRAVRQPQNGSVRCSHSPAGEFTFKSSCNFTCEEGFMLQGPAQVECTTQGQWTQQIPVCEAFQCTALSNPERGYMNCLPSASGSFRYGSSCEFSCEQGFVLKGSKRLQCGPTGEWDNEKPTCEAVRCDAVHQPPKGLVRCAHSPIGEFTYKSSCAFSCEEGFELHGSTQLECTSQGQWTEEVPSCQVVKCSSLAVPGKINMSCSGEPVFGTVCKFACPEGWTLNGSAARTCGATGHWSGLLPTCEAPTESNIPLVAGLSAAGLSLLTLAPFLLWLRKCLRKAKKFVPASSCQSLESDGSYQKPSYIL
human Retinoid X Receptor beta (RXRb), RXRB (gene 6257), sequence (P28702 whole entry, looked up, the tested form may be a part): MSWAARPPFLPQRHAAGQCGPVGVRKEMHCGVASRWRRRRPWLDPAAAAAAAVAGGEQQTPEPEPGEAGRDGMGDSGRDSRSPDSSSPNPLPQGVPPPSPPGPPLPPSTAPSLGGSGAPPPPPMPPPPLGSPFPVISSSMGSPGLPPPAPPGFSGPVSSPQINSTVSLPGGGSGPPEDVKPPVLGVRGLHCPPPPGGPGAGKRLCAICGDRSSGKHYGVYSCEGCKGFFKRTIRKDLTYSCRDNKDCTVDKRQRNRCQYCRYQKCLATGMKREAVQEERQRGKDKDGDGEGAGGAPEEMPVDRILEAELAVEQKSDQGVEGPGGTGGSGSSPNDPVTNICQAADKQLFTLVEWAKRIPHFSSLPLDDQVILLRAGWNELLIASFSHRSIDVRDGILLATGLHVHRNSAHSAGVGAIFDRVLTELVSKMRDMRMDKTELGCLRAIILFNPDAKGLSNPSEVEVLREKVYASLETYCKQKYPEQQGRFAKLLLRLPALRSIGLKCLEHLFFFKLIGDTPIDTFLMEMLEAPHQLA
human Thyroid Receptor alpha (THRa1), THRA (gene 7067), sequence (P10827 whole entry, looked up, the tested form may be a part): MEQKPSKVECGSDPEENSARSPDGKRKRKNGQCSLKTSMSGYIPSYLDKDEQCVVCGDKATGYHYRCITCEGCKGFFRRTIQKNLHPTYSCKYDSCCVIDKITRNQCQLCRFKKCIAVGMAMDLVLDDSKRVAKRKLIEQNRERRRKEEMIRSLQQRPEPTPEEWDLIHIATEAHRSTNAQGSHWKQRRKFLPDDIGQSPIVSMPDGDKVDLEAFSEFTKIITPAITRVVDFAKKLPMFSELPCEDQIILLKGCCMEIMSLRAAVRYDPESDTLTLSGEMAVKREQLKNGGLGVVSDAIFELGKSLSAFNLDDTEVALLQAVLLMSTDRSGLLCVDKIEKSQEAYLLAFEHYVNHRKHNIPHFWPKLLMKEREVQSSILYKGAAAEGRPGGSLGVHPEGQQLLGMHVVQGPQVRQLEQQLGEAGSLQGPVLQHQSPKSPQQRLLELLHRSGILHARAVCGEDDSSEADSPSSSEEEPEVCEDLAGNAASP
human Vitamin D Receptor (VDR), VDR (gene 7421), sequence (P11473 whole entry, looked up, the tested form may be a part): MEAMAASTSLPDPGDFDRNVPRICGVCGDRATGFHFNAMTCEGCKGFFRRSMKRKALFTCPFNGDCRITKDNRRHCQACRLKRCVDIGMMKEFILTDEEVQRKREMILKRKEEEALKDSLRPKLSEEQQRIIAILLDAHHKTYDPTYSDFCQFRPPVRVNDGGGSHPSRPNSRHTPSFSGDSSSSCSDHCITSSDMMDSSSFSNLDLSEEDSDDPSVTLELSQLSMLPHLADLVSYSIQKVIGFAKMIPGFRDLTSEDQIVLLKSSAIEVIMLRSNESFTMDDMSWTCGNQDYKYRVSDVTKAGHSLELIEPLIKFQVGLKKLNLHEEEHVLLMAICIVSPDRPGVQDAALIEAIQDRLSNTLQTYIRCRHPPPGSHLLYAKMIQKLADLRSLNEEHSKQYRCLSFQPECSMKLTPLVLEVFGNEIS
human RAR-related Orphan Receptor gamma (RORg), RORC (gene 6097), sequence (P51449 whole entry, looked up, the tested form may be a part): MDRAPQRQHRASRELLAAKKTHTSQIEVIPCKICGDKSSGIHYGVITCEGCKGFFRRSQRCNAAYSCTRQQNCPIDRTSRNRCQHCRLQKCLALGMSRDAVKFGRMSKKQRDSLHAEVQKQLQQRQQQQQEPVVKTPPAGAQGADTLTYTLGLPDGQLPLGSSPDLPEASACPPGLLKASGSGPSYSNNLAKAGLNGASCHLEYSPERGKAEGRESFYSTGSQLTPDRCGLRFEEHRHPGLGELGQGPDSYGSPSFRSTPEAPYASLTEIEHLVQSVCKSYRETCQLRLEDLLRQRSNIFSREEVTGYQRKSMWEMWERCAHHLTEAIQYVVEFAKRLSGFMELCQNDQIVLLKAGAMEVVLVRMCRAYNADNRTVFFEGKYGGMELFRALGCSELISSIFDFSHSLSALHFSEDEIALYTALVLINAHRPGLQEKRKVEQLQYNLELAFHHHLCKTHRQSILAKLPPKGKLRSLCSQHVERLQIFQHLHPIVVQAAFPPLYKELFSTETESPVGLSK

CCCN(CCC)N=O
not listed: [14] | [15] | [16] | [17] | [18] | [19]
inactive: all other assays above

CCOP(=S)(OCC)SCSC(C)(C)C
active: [15] 25.7 µM and 24.6 µM | [6] 32.5 µM
not listed: [1] | [11]
inactive: all other assays above

O=C(O)C(F)(F)C(F)(F)C(F)(F)C(F)(F)C(F)(F)F
not listed: [1] | [11] | [14] | [16] | [17] | [18] | [19]
inactive: all other assays above

CC#Cc1cc(C)nc(Nc2ccccc2)n1
active: [15] 61.7 µM
not listed: [1] | [16] | [18] | [19]
inactive: all other assays above

Cc1ccccc1O
not listed: [1] | [11] | [15] | [16] | [18] | [19]
inactive: all other assays above

CC1=C2C[C@H]3[C@@H](CC=C4C[C@@H](O)CC[C@@]43C)[C@@H]2CC[C@]12O[C@@H]1C[C@H](C)CN[C@H]1[C@H]2C
active: [4] 2.82 µM
not listed: [1] | [11] | [14] | [15] | [16] | [17] | [18]
inactive: all other assays above

Clc1ccc(C(Cl)(Cl)Cl)cc1
not listed: [1] | [11] | [17] | [18] | [19]
inactive: all other assays above
